# Experimental data from publication PMC8384837, “Expanding the binding specificity for RNA recognition by a PUF domain”.
# Numbering of substitutions follows the chain as printed.
# Experiments:
# Assay in all cases: yeast three-hybrid, YBZ-1, SC-Leu-His + 0.5 mM 3-AT, 4 days
# Details in all cases: tags: N-Gal4 AD-HA kept; label: inside an RPR1-promoter hybrid RNA with tandem MS2 sites; ssRNA
# PUM1 PUF domain R6-SRQ = molecular target: T1, PUM1 PUF domain R6-SRQ (Homo sapiens, UniProt Q14671 828-1176, N1043S;Y1044R)
# T1 sequence: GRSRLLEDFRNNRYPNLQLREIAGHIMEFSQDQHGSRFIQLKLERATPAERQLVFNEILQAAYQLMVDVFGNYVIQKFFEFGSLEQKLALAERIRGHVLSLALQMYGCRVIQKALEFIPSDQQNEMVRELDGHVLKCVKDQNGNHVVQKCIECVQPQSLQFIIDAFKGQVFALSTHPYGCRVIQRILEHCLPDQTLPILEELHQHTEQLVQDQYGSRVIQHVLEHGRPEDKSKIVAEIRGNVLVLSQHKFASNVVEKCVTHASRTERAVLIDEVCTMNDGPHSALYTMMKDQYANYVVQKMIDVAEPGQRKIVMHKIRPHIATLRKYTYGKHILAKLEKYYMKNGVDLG
# Procedure, shortened: (§1)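 Repeat regions from input (SC-Leu) and selection (SC-Leu-His + 0.5 mM 3-AT) plates were PCR-amplified and Illumina-sequenced after four days of growth. The cells were strain YBZ-1 with a LexA–MS2 coat fusion and a HIS3 reporter, co-expressing Pumilio-1 PUF domain libraries and matching RNA elements from a centromeric plasmid. The interaction score is the log change in variant frequency from input to selection, taken in log2 with a pseudocount of 1 for absent variants.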
# PUM1 PUF domain R5-RQK = PUM1 PUF domain R5-RQK (Homo sapiens, UniProt Q14671 828-1176, C1007R;R1008Q;Q1011K)
# Procedure, shortened: as §1
# PUM1 PUF domain R5-GRS = PUM1 PUF domain R5-GRS (Homo sapiens, UniProt Q14671 828-1176, C1007G;Q1011S)
# Procedure, shortened: as §1
# PUM1 PUF domain R3-MRL = PUM1 PUF domain R3-MRL (Homo sapiens, UniProt Q14671 828-1176, C935M;Q939L)
# Procedure, shortened: as §1
# PUM1 PUF domain R3-MRT = PUM1 PUF domain R3-MRT (Homo sapiens, UniProt Q14671 828-1176, C935M;Q939T)
# Procedure, shortened: as §1
# PUM1 PUF domain R6-FHR = molecular target: T2, PUM1 PUF domain R6-FHR (Homo sapiens, UniProt Q14671 828-1176, N1043F;Y1044H;Q1047R)
# T2 sequence: T1 sequence with S216F, R217H, Q220R
# Procedure, shortened: as §1
# PUM1 PUF domain R6-LYM = molecular target: T3, PUM1 PUF domain R6-LYM (Homo sapiens, UniProt Q14671 828-1176, N1043L;Q1047M)
# T3 sequence: T1 sequence with S216L, R217Y, Q220M
# Procedure, shortened: as §1
# PUM1 PUF domain R6-AFF = molecular target: T4, PUM1 PUF domain R6-AFF (Homo sapiens, UniProt Q14671 828-1176, N1043A;Y1044F;Q1047F)
# T4 sequence: T1 sequence with S216A, R217F, Q220F
# Procedure, shortened: as §1
# PUM1 PUF domain R8-NFR = PUM1 PUF domain R8-NFR (Homo sapiens, UniProt Q14671 828-1176, Y1123F;Q1126R)
# Procedure, shortened: as §1
# PUM1 PUF domain R8-PWC = PUM1 PUF domain R8-PWC (Homo sapiens, UniProt Q14671 828-1176, N1122P;Y1123W;Q1126C)
# Procedure, shortened: as §1
# Chain of PUM1 PUF domain R5-GRS (Q14671 828-1176 C1007G/Q1011S): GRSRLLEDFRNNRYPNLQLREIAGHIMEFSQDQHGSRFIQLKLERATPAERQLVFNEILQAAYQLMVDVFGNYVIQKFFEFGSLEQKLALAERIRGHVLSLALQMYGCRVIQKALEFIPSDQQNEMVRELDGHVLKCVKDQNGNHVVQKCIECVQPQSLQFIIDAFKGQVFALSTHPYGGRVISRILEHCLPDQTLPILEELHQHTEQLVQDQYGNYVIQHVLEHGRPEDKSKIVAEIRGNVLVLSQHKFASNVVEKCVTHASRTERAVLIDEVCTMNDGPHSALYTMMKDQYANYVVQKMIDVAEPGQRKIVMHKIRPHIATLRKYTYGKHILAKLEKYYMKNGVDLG
sequence,measurement,setting,value
GGCUAGAACUAGUGGAUCCCCCGGCGCCCGGCGGCUCGAGCCCGGGUAAGUGAAAAUAGUCUGCAUGCCGCCGGGCGCCAUGCCUGCAGGUCGACUCUAGAAAACAUG,binding signal,PUM1 PUF domain R6-SRQ,3.17 log2 enrichment (interaction score)
GGCUAGAACUAGUGGAUCCCCCGGCGCCCGGCGGCUCGAGCCCGGGUAAGUGUUAAUAGUCUGCAUGCCGCCGGGCGCCAUGCCUGCAGGUCGACUCUAGAAAACAUG,binding signal,PUM1 PUF domain R5-RQK,4.75 log2 enrichment (interaction score)
same,binding signal,PUM1 PUF domain R5-GRS,4.35 log2 enrichment (interaction score)
GGCUAGAACUAGUGGAUCCCCCGGCGCCCGGCGGCUCGAGCCCGGGUAAGUGUAAUUAGUCUGCAUGCCGCCGGGCGCCAUGCCUGCAGGUCGACUCUAGAAAACAUG,binding signal,PUM1 PUF domain R3-MRL,1.67 log2 enrichment (interaction score)
same,binding signal,PUM1 PUF domain R3-MRT,3.61 log2 enrichment (interaction score)
GGCUAGAACUAGUGGAUCCCCCGGCGCCCGGCGGCUCGAGCCCGGGUAAGUGUGAAUAGUCUGCAUGCCGCCGGGCGCCAUGCCUGCAGGUCGACUCUAGAAAACAUG,binding signal,PUM1 PUF domain R5-GRS,2.01 log2 enrichment (interaction score)
GGCUAGAACUAGUGGAUCCCCCGGCGCCCGGCGGCUCGAGCCCGGGUAAGUGUAAGUAGUCUGCAUGCCGCCGGGCGCCAUGCCUGCAGGUCGACUCUAGAAAACAUG,binding signal,PUM1 PUF domain R3-MRL,2.68 log2 enrichment (interaction score)
GGCUAGAACUAGUGGAUCCCCCGGCGCCCGGCGGCUCGAGCCCGGGUAAGUGUAAAUAGUCUGCAUGCCGCCGGGCGCCAUGCCUGCAGGUCGACUCUAGAAAACAUG,binding signal,PUM1 PUF domain R6-FHR,3.45 log2 enrichment (interaction score)
same,binding signal,PUM1 PUF domain R6-LYM,5.36 log2 enrichment (interaction score)
same,binding signal,PUM1 PUF domain R6-AFF,5.23 log2 enrichment (interaction score)
same,binding signal,PUM1 PUF domain R8-NFR,3.8 log2 enrichment (interaction score)
same,binding signal,PUM1 PUF domain R5-GRS,3.71 log2 enrichment (interaction score)
GGCUAGAACUAGUGGAUCCCCCGGCGCCCGGCGGCUCGAGCCCGGGUAAGCGUAAAUAGUCUGCAUGCCGCCGGGCGCCAUGCCUGCAGGUCGACUCUAGAAAACAUG,binding signal,PUM1 PUF domain R8-PWC,2.98 log2 enrichment (interaction score)
same,binding signal,PUM1 PUF domain R8-NFR,3.71 log2 enrichment (interaction score)
GGCUAGAACUAGUGGAUCCCCCGGCGCCCGGCGGCUCGAGCCCGGGUAAGUGUCAAUAGUCUGCAUGCCGCCGGGCGCCAUGCCUGCAGGUCGACUCUAGAAAACAUG,binding signal,PUM1 PUF domain R5-RQK,3.94 log2 enrichment (interaction score)
same,binding signal,PUM1 PUF domain R5-GRS,1.13 log2 enrichment (interaction score)
